aSyn UTR act: Activators via SNCA 5'UTR binding, MLPCN; alpha-synuclein 5'UTR reporter, activators screen; activity score, % (tested at 7.5 µM), hits read low; AID 1814; 300,000 tested, 7.1% active; in the data active = activity score below about -60%
An asterisk follows results filed as active. Only a sample is shown.

SMILES	aSyn UTR act
CC(NC(=O)c1noc2c1CCCCC2)c1ccccc1 (stereo not drawn)	-78.1*
Cc1[nH]n(-c2ccccc2)c(=O)c1N=Nc1ccccc1	-182.3*
COc1ccc2[nH]c(C(=O)Nc3ccc4c(c3)OCO4)cc2c1	-133.8*
Cc1ccc(NC(=O)c2cccc3cccnc23)cc1	-90.6*
O=C(Nc1cccc([N+](=O)[O-])c1)c1[nH]ncc1Cl	-227.2*
COc1ccc2nc3oc(C(=O)N4CCCCC4)cc3cc2c1	-191.6*
COc1ccc2oc(C)c(C(=O)c3ccc(C)cc3)c2c1	-86.1*
CN(C)S(=O)(=O)Oc1cccc(C(=O)Nc2cccc(Cl)c2)c1	-169.5*
Cc1ccc(NC(=O)/C=C/c2ccc([N+](=O)[O-])s2)c(C)c1	-93.0*
O=C(/C=C/c1cccs1)Nc1nccs1	-97.1*
Cc1c(C(=O)Nc2ccccc2)cnn1-c1ccccc1	-67.6*
CC(C)Oc1ccc(C(=O)Nc2ncn[nH]2)cc1	-65.0*
Cc1ccnc(NC(=O)c2cccc(OC(F)F)c2)n1	-77.4*
CCCOc1ccc(C(=O)NNC(=S)NC(C)=O)cc1	67.7
COc1ccc(-c2cn3cc(C(=O)NN)ccc3n2)cc1	-91.5*
Cc1ccc(/C(N)=N/OC(=O)/C=C/c2ccccc2)cc1	-63.1*
O=C(O)c1ccc(N/N=C/c2ccc(OC(=O)c3cccc(Cl)c3)cc2)cc1	76.0
O=[N+]([O-])c1ccccc1OCCCOc1cccc2cccnc12	-96.3*
CC(=O)N(c1ccccc1)c1nnc(-c2cnc(C)cn2)s1	-82.5*
CCCc1cc(=O)oc2cc(OCC(=O)Nc3ccccn3)ccc12	-91.7*
Cn1cc(Cl)c(-c2nc3ccccc3[nH]2)n1	-149.4*
Fc1ccccc1-c1ccc(/C=N/Nc2nc3ccccc3[nH]2)o1	-216.8*
Cc1ccnc(NC(=O)CCCc2ccccc2)c1	-181.6*
COCCc1nc2ccc(C(=O)N(C)Cc3cccc(-n4cccn4)c3)cc2o1	-74.7*
COc1ccc(-c2nn(-c3ccccc3)cc2/C=N/N2C(=O)CSC2=S)cc1	-83.2*
SMILES	aSyn UTR act
Cc1cc(NO)nc(-c2ccc(Br)cc2)n1	-277.5*
COc1ccc(/C(C)=N/Nc2ccc(C(=O)O)cc2)c(OC)c1	-139.9*
CC(C)OC(=O)c1cc2ccccc2[nH]1	-84.5*
CC(=O)CSc1ncnc2c1cnn2-c1ccccc1	-157.2*
O=C(c1cccc(COc2ccc(Cl)cc2Cl)c1)N1CCN(c2ccccn2)CC1	-163.7*
Cc1ccccc1N=Nc1ccc(O)c2ncccc12	54.3
CC(C)(C)C(=O)Oc1ccc2cc(-c3ccc4ccccc4n3)c(=O)oc2c1	-157.3*
Cn1ncc2c(Nc3ccc4ccccc4c3)ncnc21	-164.1*
O=C(CSc1nccn1-c1ccc(F)cc1)Nc1ccc2c(c1)OCO2	-65.3*
COC(=O)c1ccc(C2OCC(C)(C)CO2)cc1	-135.4*
Cc1ccccc1C(=O)NNC(=O)c1ccc(Br)cc1	-96.1*
Cc1cnc(C(=O)Nc2ccccc2F)cn1	-91.4*
c1ccc(CSCc2cn3ccccc3n2)cc1	-135.1*
CC(C)c1ccc2[nH]c(O)c(N=NC(=O)c3cccc(S(=O)(=O)Nc4ccc(Cl)cc4)c3)c2c1	79.4
Cn1cccc1C(=O)C(=O)Nc1ccc(F)c(F)c1	-175.8*
COc1ccc(-c2cc3c(=O)n(CC(=O)NCc4ccc(F)cc4)ncn3n2)cc1	-75.4*
Cc1cccc2c1-c1sc(C(=O)NCCCN3CCCC(C)C3)cc1CO2 (stereo not drawn)	69.5
O=C(COc1ccccc1[N+](=O)[O-])N/N=C/c1cccc(OC(=O)c2ccc3c(c2)OCO3)c1	-156.7*
COc1ccc(-c2noc(-c3ccc(Br)o3)n2)cc1	-211.7*
COc1ccc(CCn2c(C3CCCCC3)nc3c(c(=O)c4ccccc4n3C)c2=O)cc1	75.0
Cc1csc(NC(=O)Cc2c(F)cccc2Cl)n1	-131.2*
CCOC(=O)c1c(C)[nH]c(C2=NNC(=Nc3cccc(Cl)c3)SC2)c1C	-73.7*
Cc1ccc(C(=O)Nc2ccc(N3CCOCC3)nc2)cc1	-71.3*
CC1(C)CC(=O)C2=C(C1)Nc1ccccc1N=C2	-162.9*
O=C(N/N=C/C=C/c1ccco1)c1ccccc1Cl	-106.8*
SMILES	aSyn UTR act
O=C(Nc1nc2c(F)cc(F)cc2s1)c1ccc([N+](=O)[O-])o1	-69.3*
CN(C(=O)c1ccco1)c1nc(-c2ccccc2)cs1	-157.7*
COc1cc(CNc2ccc3[nH]c(=O)[nH]c3c2)ccc1OCc1ccc(Cl)cc1	-171.0*
O=C(NCCCc1ccccc1)c1cnc2n(c1=O)CCS2	-125.2*
COC(=O)c1ccccc1NC(=O)c1cccc(COc2ccccc2Cl)c1	-505.0*
COc1ccc(C(=O)Nc2ccccc2C(=O)N/N=C/c2cccc3ccccc23)cc1	-169.1*
CCN(CC)S(=O)(=O)c1ccc(N/N=C(\C)c2ccc(OC)cc2O)nc1	78.2
CN(c1ccc(O)cc1)c1nc(O)c(C2=c3ccccc3=NC2=O)s1	-155.5*
Cc1ccc(-c2cc3nc(C)cc(NCc4ccco4)n3n2)cc1	-156.8*
COC(=O)CN1C(=O)S/C(=C/c2ccc(N3CCCCC3)o2)C1=O	-88.6*
CS(=O)(=O)Nc1ccc(C(=O)Nc2ccc3ccccc3c2)cc1	-213.6*
CCCC(=O)Nc1ccc2c(c1)Cc1ccccc1-2	-138.1*
Cc1ccc(NC(=O)c2ccc(Cl)cc2Cl)cc1O	-169.7*
O=C(CCc1nnc(CCCc2ccccc2)o1)NCCCC1CCCC1	-115.9*
COCCNC(=O)c1ccc2c3n(nc2c1)-c1ccccc1CO3	-108.0*
CC(=O)c1sc(NC(=O)C2COc3ccccc3O2)nc1C (stereo not drawn)	61.8
COc1cc(NC(=O)COc2ccccc2C)ccc1NC(=O)c1ccco1	-67.7*
COc1cc(/C=C(/C#N)C(=O)Nc2ccccc2)c(Br)cc1OCc1ccc(C(=O)O)cc1	-66.8*
CCOC(=O)Cc1ccc2sc(-c3ccccc3)nc2c1	-82.0*
O=C(CC1COc2ccccc2O1)NC1CCCCC1 (stereo not drawn)	-66.9*
O=C(CCl)N1c2ccccc2SCC1c1ccccc1 (stereo not drawn)	-64.2*
CCCCCOc1ccc(Br)cc1/C(C)=N/NC1=NCCN1	88.3
CCOC(=O)c1sc(-c2ccc(OC)cc2)cc1N	-158.4*
Clc1ccc(-c2nc3ccccc3[nH]2)cn1	-63.4*
S=c1[nH]c(-c2ccccc2)cn1/N=C/c1ccccc1Br	-83.1*
SMILES	aSyn UTR act
C/C(=N\Nc1ccc([N+](=O)[O-])cc1)c1cc2ccccc2o1	-72.6*
O=C(c1cccs1)N(CCN1CCCCC1)CC1CCCN(C2CCCC2)C1 (stereo not drawn)	-113.3*
CC1(C)Cc2c(sc(NC(=O)COc3ccc(Cl)cc3Cl)c2C(N)=O)C(C)(C)N1	62.1
O=C(c1ccc(CS(=O)Cc2ccccc2Cl)o1)N1CCN(c2ccccn2)CC1 (stereo not drawn)	-84.9*
COc1cc(NC(=O)CC(C)C)ccc1NC(=O)c1ccco1	-119.1*
Nc1ccccc1Nc1cc(-c2ccccc2)[nH]n1	-170.7*
CN(C)CCCN(C(=O)c1ccc(S(=O)(=O)N2CCc3ccccc32)cc1)c1nc2ccc(Cl)cc2s1	58.1
c1ccc(CSc2nnc(-c3c[nH]c4ccccc34)o2)cc1	-151.5*
COc1cccc(NC(=O)c2cccc(C)c2[N+](=O)[O-])c1	-75.8*
Nc1ccccc1C(=O)NNC(=O)C(=O)/C=C(\O)c1ccccc1	-138.9*
COc1ccc(N=Cc2sc(O)c3ccccc23)cc1	-274.0*
CC(C)c1nnc(NC(=O)c2cccs2)s1	-102.0*
COc1ccc([N+](=O)[O-])cc1Nc1c2ccccc2nc2ccccc12	76.5
COc1ccc(-c2cn3ccccc3n2)cc1OC	-171.4*
CCCOC(=O)Nc1nc2ccccc2o1	-99.0*
COc1ccc2cc(C(N)=O)c(=Nc3ccc(C)cc3)oc2c1	-61.7*
c1csc(-c2nc3c4ccccc4c4ccccc4c3[nH]2)c1	-72.9*
O=C(/C=C/c1ccco1)Oc1cc(Br)cc(/C=N/NC(=O)c2ccccc2O)c1	95.9

Source: PubChem BioAssay (Broad Institute)
